Measurements reported in the supplement of paper PMC11732987, “Enantioselective OTUD7B fragment discovery through chemoproteomics screening and high-throughput optimisation” (Communications Chemistry, 2025).

What was measured:
Experiment in all cases: log2 ratio of Biotin-Ahx-Ub-VS probe labelling (compound/DMSO); higher = less target engagement, active = hit call of the paper (q ≤ 0.05, log2 ratio ≤ -1)
Settings in all cases: treatment time: 3 h
[1] = compound: CCC1N(CCc2sccc12)C(=O)CCl
Method in brief: (§1)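 HEK293T lysate (495 µg per sample, in Tris/CHAPS/IGEPAL buffer with protease inhibitors) was exposed in triplicate to compound at 50 or 200 µM, or to DMSO, for 3 h, then to Biotin-Ahx-Ub-VS (0.5 µM final) for 1 h. The labelled DUBs were enriched on NeutrAvidin, digested with LysC and trypsin, and analysed by diaPASEF LC-MS/MS. Average base-two log ratios of compound over DMSO came from median-normalised label-free quantities by unpaired t-test. Only proteins with at least 2 unique peptides were used.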

[2] = compound: CN1c2ccccc2C(CS1(=O)=O)NC(=O)CCl
Method in brief: as §1

[3] = compound: Cl.ClCC(=O)N1CCc2ncncc2C1
Method in brief: as §1

[4] = compound: Cl.Cn1ncc2C(CCCc12)NC(=O)CCl
Method in brief: as §1

[5] = compound: ClCC(=O)NC1CCOc2ccccc12
Method in brief: as §1

[6] = compound: ClCC(=O)NC1CCCc2ccccc12
Method in brief: (§2)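 In triplicate, 495 µg portions of HEK293T lysate in Tris/CHAPS/IGEPAL buffer with protease inhibitors received compound across a concentration series or vehicle for 3 h, followed by 1 h with 0.5 µM final Biotin-Ahx-Ub-VS. After NeutrAvidin enrichment and LysC/trypsin digestion, the labelled deubiquitinases were measured by diaPASEF LC-MS/MS and quantified label-free in Spectronaut with global-median normalisation. Each value is an average compound-to-vehicle ratio from an unpaired t-test, expressed as log2 and restricted to proteins having two or more unique peptides.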

[7] = compound: ClCC(=O)N[C@@H]1CCCc2ccccc12
Method in brief: as §2

[8] = compound: ClCC(=O)N[C@H]1CCCc2ccccc12
Method in brief: as §2

[9] = compound: CCC1N(CCc2cc(OC)c(Cl)cc12)C(=O)CCl
Method in brief: as §1

[10] = compound: CCCC1N(CCc2cc(OC)c(OC)cc12)C(=O)CCl
Method in brief: as §1

Measured: log2 ratio of Biotin-Ahx-Ub-VS probe labelling

USP5 (UniProt P45974)
inactive: [1]; compound concentration: 50uM 0.107 | [1]; compound concentration: 200uM 0.165 | [2]; compound concentration: 50uM -0.0432 | [2]; compound concentration: 200uM -0.0749 | [3]; compound concentration: 50uM 0.179 | [3]; compound concentration: 200uM -0.233 | [4]; compound concentration: 50uM 0.122 | [4]; compound concentration: 200uM -0.00464 | [5]; compound concentration: 50uM 0.209 | [5]; compound concentration: 200uM 0.107 | [6]; compound concentration: 0.78uM -0.0702 | [6]; compound concentration: 1.56uM -0.0265 | [6]; compound concentration: 3.13uM -0.189 | [6]; compound concentration: 6.25uM -0.131 | [6]; compound concentration: 12.5uM -0.157 | [6]; compound concentration: 25uM -0.19 | [6]; compound concentration: 50uM -0.0861 | [6]; compound concentration: 100uM -0.067 | [6]; compound concentration: 200uM -0.0831 | [7]; compound concentration: 0.78uM -0.209 | [7]; compound concentration: 1.56uM -0.162 | [7]; compound concentration: 3.13uM -0.139 | [7]; compound concentration: 6.25uM -0.155 | [7]; compound concentration: 12.5uM -0.0604 | [7]; compound concentration: 25uM -0.131 | [7]; compound concentration: 50uM -0.159 | [7]; compound concentration: 100uM -0.0875 | [7]; compound concentration: 200uM -0.125 | [8]; compound concentration: 0.78uM -0.109 | [8]; compound concentration: 1.56uM -0.17 | [8]; compound concentration: 3.13uM -0.185 | [8]; compound concentration: 6.25uM -0.0549 | [8]; compound concentration: 12.5uM -0.103 | [8]; compound concentration: 25uM -0.119 | [8]; compound concentration: 50uM -0.0192 | [8]; compound concentration: 100uM -0.093 | [8]; compound concentration: 200uM -0.184 | [9]; compound concentration: 50uM 0.0912 | [9]; compound concentration: 200uM -0.014 | [10]; compound concentration: 50uM -0.158 | [10]; compound concentration: 200uM -0.268

USP34 (UniProt Q70CQ2)
Sequence of UniProt Q70CQ2 (Q70CQ2 whole entry): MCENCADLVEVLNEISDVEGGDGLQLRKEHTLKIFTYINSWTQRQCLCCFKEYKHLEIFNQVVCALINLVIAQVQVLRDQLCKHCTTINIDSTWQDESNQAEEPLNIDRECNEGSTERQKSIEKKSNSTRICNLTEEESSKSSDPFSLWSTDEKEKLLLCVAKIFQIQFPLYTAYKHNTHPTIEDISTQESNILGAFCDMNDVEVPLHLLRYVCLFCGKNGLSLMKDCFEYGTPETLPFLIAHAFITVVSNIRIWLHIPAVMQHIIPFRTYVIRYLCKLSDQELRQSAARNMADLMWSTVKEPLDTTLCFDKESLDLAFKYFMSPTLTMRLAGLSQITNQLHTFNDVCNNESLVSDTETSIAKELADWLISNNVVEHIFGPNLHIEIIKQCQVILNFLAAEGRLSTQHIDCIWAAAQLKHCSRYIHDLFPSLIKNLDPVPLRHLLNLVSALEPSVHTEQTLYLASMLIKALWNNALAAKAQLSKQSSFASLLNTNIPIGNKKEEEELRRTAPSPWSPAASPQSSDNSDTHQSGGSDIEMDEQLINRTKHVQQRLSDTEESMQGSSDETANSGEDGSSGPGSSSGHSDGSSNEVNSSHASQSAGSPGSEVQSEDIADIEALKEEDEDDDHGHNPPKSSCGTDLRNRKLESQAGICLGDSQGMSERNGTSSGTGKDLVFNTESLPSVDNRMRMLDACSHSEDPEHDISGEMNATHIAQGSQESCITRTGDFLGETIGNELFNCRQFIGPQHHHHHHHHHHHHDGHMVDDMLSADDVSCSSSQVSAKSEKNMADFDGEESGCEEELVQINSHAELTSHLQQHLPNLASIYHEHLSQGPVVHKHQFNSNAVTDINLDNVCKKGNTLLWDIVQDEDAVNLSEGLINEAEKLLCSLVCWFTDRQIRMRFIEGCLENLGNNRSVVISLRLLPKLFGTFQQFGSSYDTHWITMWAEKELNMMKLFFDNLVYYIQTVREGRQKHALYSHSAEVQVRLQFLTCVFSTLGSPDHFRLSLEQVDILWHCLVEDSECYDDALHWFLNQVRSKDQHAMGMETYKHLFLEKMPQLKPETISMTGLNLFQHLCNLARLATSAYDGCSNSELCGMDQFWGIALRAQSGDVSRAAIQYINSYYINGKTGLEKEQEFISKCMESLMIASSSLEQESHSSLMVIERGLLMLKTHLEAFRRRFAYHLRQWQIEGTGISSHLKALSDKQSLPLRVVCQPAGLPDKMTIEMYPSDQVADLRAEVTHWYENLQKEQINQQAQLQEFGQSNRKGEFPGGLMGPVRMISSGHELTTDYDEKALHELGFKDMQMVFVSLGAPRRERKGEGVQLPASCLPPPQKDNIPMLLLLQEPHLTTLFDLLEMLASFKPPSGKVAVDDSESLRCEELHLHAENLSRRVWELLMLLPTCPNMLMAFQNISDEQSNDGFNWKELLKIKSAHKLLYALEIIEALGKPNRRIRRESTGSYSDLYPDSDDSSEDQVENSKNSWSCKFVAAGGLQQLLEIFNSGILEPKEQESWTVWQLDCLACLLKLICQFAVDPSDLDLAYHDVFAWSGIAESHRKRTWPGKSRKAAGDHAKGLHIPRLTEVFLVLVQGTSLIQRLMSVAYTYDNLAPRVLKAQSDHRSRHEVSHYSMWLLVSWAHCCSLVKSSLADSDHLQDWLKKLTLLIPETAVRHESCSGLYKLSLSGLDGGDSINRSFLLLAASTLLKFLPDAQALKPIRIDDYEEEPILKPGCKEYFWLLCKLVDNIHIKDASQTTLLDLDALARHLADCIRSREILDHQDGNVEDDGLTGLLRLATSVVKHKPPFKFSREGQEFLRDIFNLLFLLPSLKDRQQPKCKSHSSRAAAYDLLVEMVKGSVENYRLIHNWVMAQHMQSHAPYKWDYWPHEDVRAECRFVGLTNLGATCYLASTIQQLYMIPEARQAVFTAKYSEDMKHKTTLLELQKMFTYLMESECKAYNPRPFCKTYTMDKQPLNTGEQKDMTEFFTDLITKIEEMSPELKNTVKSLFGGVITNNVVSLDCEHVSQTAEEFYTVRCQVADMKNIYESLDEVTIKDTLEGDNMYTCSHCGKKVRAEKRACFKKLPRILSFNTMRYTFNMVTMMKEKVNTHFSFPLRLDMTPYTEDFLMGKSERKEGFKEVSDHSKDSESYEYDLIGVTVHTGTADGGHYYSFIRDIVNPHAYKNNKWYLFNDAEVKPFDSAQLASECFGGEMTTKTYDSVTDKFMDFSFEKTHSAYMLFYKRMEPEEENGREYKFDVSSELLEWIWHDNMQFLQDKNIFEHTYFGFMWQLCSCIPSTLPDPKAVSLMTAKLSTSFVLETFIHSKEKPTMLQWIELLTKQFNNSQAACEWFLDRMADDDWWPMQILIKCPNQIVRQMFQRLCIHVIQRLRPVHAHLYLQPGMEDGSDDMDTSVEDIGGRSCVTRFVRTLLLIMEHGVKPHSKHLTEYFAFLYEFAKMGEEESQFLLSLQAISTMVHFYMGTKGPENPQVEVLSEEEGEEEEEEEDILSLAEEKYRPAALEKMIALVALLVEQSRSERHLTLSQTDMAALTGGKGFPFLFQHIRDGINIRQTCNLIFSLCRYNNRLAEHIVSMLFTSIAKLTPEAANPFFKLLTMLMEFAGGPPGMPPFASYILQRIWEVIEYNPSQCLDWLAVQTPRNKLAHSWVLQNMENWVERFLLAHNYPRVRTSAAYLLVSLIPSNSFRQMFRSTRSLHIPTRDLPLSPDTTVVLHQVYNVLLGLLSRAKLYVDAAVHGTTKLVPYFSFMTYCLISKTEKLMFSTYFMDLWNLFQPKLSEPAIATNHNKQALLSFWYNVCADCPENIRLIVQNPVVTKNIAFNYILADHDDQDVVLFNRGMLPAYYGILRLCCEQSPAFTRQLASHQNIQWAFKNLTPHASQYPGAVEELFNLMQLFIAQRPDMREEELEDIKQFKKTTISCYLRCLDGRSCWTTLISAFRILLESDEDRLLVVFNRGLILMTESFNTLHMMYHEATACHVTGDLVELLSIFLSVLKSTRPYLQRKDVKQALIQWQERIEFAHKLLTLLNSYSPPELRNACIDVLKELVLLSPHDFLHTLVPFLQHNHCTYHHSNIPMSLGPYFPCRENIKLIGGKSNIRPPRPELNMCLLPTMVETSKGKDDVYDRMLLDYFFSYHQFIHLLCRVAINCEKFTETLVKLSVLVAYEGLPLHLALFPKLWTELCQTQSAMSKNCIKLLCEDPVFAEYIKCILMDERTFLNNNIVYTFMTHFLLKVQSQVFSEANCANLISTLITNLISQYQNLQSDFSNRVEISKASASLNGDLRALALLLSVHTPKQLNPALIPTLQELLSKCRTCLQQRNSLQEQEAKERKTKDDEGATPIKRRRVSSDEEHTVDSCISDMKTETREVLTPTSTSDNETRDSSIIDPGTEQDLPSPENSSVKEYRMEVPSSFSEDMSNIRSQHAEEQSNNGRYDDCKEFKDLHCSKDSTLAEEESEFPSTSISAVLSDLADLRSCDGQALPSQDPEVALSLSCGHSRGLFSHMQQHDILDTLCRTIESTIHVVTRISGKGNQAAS
active: [9]; compound concentration: 200uM -1.07
inactive: [1]; compound concentration: 50uM 0.0562 | [1]; compound concentration: 200uM 0.0678 | [2]; compound concentration: 50uM -0.259 | [2]; compound concentration: 200uM -0.515 | [3]; compound concentration: 50uM -0.659 | [3]; compound concentration: 200uM 0.31 | [4]; compound concentration: 50uM 0.745 | [4]; compound concentration: 200uM -0.98 | [5]; compound concentration: 50uM -0.212 | [5]; compound concentration: 200uM -0.0537 | [6]; compound concentration: 0.78uM 0.221 | [6]; compound concentration: 1.56uM 0.0458 | [6]; compound concentration: 3.13uM 0.0621 | [6]; compound concentration: 6.25uM -0.0557 | [6]; compound concentration: 12.5uM -0.314 | [6]; compound concentration: 25uM 0.126 | [6]; compound concentration: 50uM 0.134 | [6]; compound concentration: 100uM 0.11 | [6]; compound concentration: 200uM -0.619 | [7]; compound concentration: 0.78uM -0.0727 | [7]; compound concentration: 1.56uM -0.0851 | [7]; compound concentration: 3.13uM -0.276 | [7]; compound concentration: 6.25uM -0.184 | [7]; compound concentration: 12.5uM -0.209 | [7]; compound concentration: 25uM -0.23 | [7]; compound concentration: 50uM -0.396 | [7]; compound concentration: 100uM 0.0355 | [7]; compound concentration: 200uM 0.0474 | [8]; compound concentration: 0.78uM 0.0344 | [8]; compound concentration: 1.56uM -0.271 | [8]; compound concentration: 3.13uM -0.199 | [8]; compound concentration: 6.25uM 0.0878 | [8]; compound concentration: 12.5uM 0.322 | [8]; compound concentration: 25uM -0.00214 | [8]; compound concentration: 50uM 0.198 | [8]; compound concentration: 100uM 0.181 | [8]; compound concentration: 200uM -0.295 | [9]; compound concentration: 50uM 0.165 | [10]; compound concentration: 50uM 0.0993 | [10]; compound concentration: 200uM 0.244

FAM105A (UniProt Q9NUU6)
Sequence of UniProt Q9NUU6 (Q9NUU6 whole entry): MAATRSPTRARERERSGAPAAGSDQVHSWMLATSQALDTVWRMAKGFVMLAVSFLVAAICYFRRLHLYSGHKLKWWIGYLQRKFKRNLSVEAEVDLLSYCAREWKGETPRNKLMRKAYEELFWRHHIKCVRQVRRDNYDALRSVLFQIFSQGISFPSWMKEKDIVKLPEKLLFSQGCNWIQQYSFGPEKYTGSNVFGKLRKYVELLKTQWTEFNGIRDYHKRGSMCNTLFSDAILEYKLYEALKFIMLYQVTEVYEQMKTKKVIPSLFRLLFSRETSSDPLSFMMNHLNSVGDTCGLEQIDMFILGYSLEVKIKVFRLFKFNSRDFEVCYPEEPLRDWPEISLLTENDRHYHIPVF
inactive: [1]; compound concentration: 50uM -0.137 | [1]; compound concentration: 200uM -0.0129 | [2]; compound concentration: 50uM 0.0298 | [2]; compound concentration: 200uM 0.102 | [3]; compound concentration: 50uM -0.0634 | [3]; compound concentration: 200uM -0.355 | [4]; compound concentration: 50uM -0.00158 | [4]; compound concentration: 200uM -0.0665 | [5]; compound concentration: 50uM -0.0638 | [5]; compound concentration: 200uM -0.105 | [6]; compound concentration: 0.78uM 0.0819 | [6]; compound concentration: 1.56uM 0.102 | [6]; compound concentration: 3.13uM -0.00663 | [6]; compound concentration: 6.25uM 0.0556 | [6]; compound concentration: 12.5uM 0.00386 | [6]; compound concentration: 25uM -0.153 | [6]; compound concentration: 50uM 0.14 | [6]; compound concentration: 100uM -0.0653 | [6]; compound concentration: 200uM 0.157 | [7]; compound concentration: 0.78uM 0.0146 | [7]; compound concentration: 1.56uM 0.139 | [7]; compound concentration: 3.13uM 0.288 | [7]; compound concentration: 6.25uM 0.071 | [7]; compound concentration: 12.5uM -0.0354 | [7]; compound concentration: 25uM -0.00679 | [7]; compound concentration: 50uM 0.0826 | [7]; compound concentration: 100uM 0.0658 | [7]; compound concentration: 200uM -0.0519 | [8]; compound concentration: 0.78uM 0.122 | [8]; compound concentration: 1.56uM -0.0166 | [8]; compound concentration: 3.13uM 0.227 | [8]; compound concentration: 6.25uM 0.317 | [8]; compound concentration: 12.5uM 0.0169 | [8]; compound concentration: 25uM 0.0586 | [8]; compound concentration: 50uM -0.064 | [8]; compound concentration: 100uM 0.0853 | [8]; compound concentration: 200uM 0.091 | [9]; compound concentration: 50uM 0.0998 | [9]; compound concentration: 200uM -0.0916 | [10]; compound concentration: 50uM -0.253 | [10]; compound concentration: 200uM -0.175

UniProt Q9P2H5
Sequence of UniProt Q9P2H5 (Q9P2H5 whole entry): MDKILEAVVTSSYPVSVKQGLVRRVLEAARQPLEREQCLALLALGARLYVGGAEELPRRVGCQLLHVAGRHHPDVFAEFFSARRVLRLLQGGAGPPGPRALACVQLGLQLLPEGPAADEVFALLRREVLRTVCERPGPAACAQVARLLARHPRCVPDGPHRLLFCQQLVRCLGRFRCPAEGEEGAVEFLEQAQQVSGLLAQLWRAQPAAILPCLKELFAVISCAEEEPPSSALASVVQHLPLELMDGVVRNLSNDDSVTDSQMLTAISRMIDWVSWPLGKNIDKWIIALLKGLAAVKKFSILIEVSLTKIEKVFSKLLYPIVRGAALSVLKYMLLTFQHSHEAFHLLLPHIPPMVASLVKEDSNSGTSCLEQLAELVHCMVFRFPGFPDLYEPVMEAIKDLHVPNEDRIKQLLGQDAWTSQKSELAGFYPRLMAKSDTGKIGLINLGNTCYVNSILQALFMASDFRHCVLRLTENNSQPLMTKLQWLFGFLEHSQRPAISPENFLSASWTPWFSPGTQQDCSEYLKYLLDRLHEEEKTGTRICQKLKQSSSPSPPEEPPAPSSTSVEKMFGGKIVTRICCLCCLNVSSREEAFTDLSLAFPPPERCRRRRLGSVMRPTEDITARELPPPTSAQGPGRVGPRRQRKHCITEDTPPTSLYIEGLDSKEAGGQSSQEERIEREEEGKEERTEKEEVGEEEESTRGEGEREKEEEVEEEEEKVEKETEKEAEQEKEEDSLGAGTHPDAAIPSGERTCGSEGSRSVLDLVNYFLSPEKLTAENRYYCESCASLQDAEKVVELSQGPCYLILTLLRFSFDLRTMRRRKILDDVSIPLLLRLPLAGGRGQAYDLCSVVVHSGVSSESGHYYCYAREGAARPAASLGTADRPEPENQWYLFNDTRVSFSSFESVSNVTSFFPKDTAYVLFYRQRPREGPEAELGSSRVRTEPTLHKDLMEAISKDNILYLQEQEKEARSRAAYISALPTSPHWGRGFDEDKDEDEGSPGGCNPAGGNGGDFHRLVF
inactive: [1]; compound concentration: 50uM -0.0377 | [1]; compound concentration: 200uM 0.00874 | [2]; compound concentration: 50uM -0.392 | [2]; compound concentration: 200uM -0.0291 | [3]; compound concentration: 50uM -0.175 | [3]; compound concentration: 200uM -0.43 | [4]; compound concentration: 50uM 0.0391 | [4]; compound concentration: 200uM 0.177 | [5]; compound concentration: 50uM -0.286 | [5]; compound concentration: 200uM -0.188 | [6]; compound concentration: 0.78uM -0.0934 | [6]; compound concentration: 1.56uM -0.117 | [6]; compound concentration: 3.13uM -0.133 | [6]; compound concentration: 6.25uM -0.0237 | [6]; compound concentration: 12.5uM -0.00833 | [6]; compound concentration: 25uM -0.293 | [6]; compound concentration: 50uM -0.0682 | [6]; compound concentration: 100uM -0.133 | [6]; compound concentration: 200uM -0.168 | [7]; compound concentration: 0.78uM -0.164 | [7]; compound concentration: 1.56uM -0.0308 | [7]; compound concentration: 3.13uM -0.0316 | [7]; compound concentration: 6.25uM -0.151 | [7]; compound concentration: 12.5uM -0.2 | [7]; compound concentration: 25uM -0.0579 | [7]; compound concentration: 50uM 0.05 | [7]; compound concentration: 100uM -0.00994 | [7]; compound concentration: 200uM -0.0974 | [8]; compound concentration: 0.78uM 0.0582 | [8]; compound concentration: 1.56uM -0.146 | [8]; compound concentration: 3.13uM -0.121 | [8]; compound concentration: 6.25uM -0.0964 | [8]; compound concentration: 12.5uM -0.172 | [8]; compound concentration: 25uM -0.164 | [8]; compound concentration: 50uM -0.0898 | [8]; compound concentration: 100uM -0.0993 | [8]; compound concentration: 200uM 0.0345 | [9]; compound concentration: 50uM 0.132 | [9]; compound concentration: 200uM -0.452 | [10]; compound concentration: 50uM -0.52 | [10]; compound concentration: 200uM -0.532
